# Reference: ChEMBL document CHEMBL1157539, “Thousands of chemical starting points for antimalarial lead identification” (Nature, 2010)
# Assays:
# Assay type in all cases: functional
# [1] = tested on: Plasmodium falciparum; experiment: GSK_TCMDC: Inhibition of Plasmodium falciparum 3D7 in whole red blood cells, using parasite LDH activity as an index of growth. Test compounds present at 2uM
# [2] = tested on: Plasmodium falciparum; experiment: GSK_TCMDC: Inhibition of Plasmodium falciparum Dd2 in whole red blood cells, using parasite LDH activity as an index of growth. Test compounds present at 2uM
# [3] = tested on: HepG2; experiment: GSK_TCMDC: Percent inhibition of human HepG2 cell line. Test compounds present at 10uM.
SMILES,Inhibition [1] [%],Inhibition [2] [%],Inhibition [3] [%]
Cl.Clc1ccc2c(NCCCCCCCCNc3ccnc4cc(Cl)ccc34)ccnc2c1,99,96,2
CCN1CCC(N(Cc2ccc(-c3ccc(C(F)(F)F)cc3)cc2)C(=O)Cn2c(CCc3cccc(F)c3F)cc(=O)c3ccccc32)CC1.O=C(O)C(O)C(O)C(=O)O,94,94,100
Oc1ccc2[nH]cc(C3CCN(CCCNCc4ccc(-c5ccccc5)cc4)CC3)c2c1,100,0,22
CC[C@H]1CN(Cc2cccc(O)c2)CC[C@H]1CCCc1ccnc2ccc(O)cc12,100,98,14
CCCCCCn1c(Sc2ccc(C#N)c([N+](=O)[O-])c2)nnc1-c1cccc(Cl)c1,96,90,17
CCOC(=O)CNC(=O)c1cc(=O)c2ccccc2o1,99,0,22
Cc1ccc(NC(=O)c2ccc(CN3CCCN(Cc4cccc(O)c4)CC3)cc2)cc1.O=C(O)C(F)(F)F,90,31,39
Cc1ccccc1-c1nc2c(CN3CCC(O)(c4ccccc4)CC3)c(O)ccc2[nH]1,92,61,27
Cc1noc(C)c1-c1ccc2c(Nc3ccccc3C(C)(C)C)c(C(=O)NCc3ccc(OC(C)C)cc3)cnc2c1.Cl,100,98,0
N#Cc1ccc(N/C(=N\c2cccc(Cl)c2Cl)NCc2ccc(Cl)cc2Cl)c(O)c1,97,75,3
